# Screening results deposited in PubChem BioAssay by Sanford-Burnham Center for Chemical Genomics.
# MLLE-PAM2 inh: inhibitors of microRNA-mediated deadenylation, human PABP1 MLLE binding | inhibition, % at 20 µM | GST-MLLE / FITC-PAM2 fluorescence polarization | AID 588489 | P11940 | actives 0.36% (n = 360,000); in the data active means inhibition above about 35%, passing the limit was not always enough;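 further: plate controls were DMSO wells with GST-MLLE for no effect and wells lacking GST-MLLE protein for full effect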
# PHOSPHO1 block: blocks human PHOSPHO1 phosphatase activity; Q8TCT1; recombinant PHOSPHO1, absorbance phosphatase assay; inhibition, % at 13.3 µM; actives 1.1% (n = 290,000); AID 1565; in the data active means inhibition above about 60%
# Target sequence (Q8TCT1 whole entry, looked up): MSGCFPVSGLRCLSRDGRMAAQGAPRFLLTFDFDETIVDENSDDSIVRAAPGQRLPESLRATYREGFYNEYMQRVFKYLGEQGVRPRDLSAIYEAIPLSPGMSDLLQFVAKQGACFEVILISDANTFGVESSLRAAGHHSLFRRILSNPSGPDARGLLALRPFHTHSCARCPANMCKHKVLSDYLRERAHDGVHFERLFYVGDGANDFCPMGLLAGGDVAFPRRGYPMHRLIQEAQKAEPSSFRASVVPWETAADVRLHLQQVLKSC
# eIF4H FP inh: inhibitors of RNA binding by human eIF4H; eIF4H fluorescence polarization binding assay; inhibition, % at 35 µM; actives 0.94% (n = 290,000); AID 2012;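 further: calls also rest on retests at 20 µM and on dose response follow-up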
# PABP polyA inh: blocks human PABP binding to poly(A) RNA | inhibition, % at 35 µM | actives 1% (n = 290,000) | fluorescence polarization | P11940;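 further: calls also rest on retests at 20 µM and on dose response follow-up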
# CRFR2-BP antag: antagonists of CRF-binding protein/CRF-R2 receptor complex; HEK293 CRF-R2/CRF-BP, CRF-induced calcium fluorescence; inhibition, % at 11.8 µM; actives 0.59% (n = 350,000); AID 588475;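 active means inhibition of the ligand-induced calcium signal above about 50% at the single tested concentration, limit read from the data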
# * marks the source's active call; other numbers are inactive results; ? = inconclusive; · = not tested or not shown; + = active, no number. Rows were chosen to be rich in hits. Some 2.6% of all compounds tested hit in one or more screens of this group. Unless noted, how the calls were made is not given here.
SMILES,MLLE-PAM2 inh,PHOSPHO1 block,eIF4H FP inh,PABP polyA inh,CRFR2-BP antag
CCC(CC)C(=O)N(C)c1c(C)nc2c(OCc3ccc(F)c(F)c3)cccn12,-10.8,·,·,·,·
COc1cc(O)c(C(C)=O)c(OC)c1,-2.2,·,·,·,-7.5
CC(=O)NC1(C)CCC2CC1C(C)=NC2(C)C (stereo not drawn),1.6,·,·,·,·
COc1ccc(Nc2nc(-c3sc(N)nc3C)cs2)cc1,-32.2,68.3*,9.1,3.6,4.9
COC/C=C/C1=CC2=CC(=O)C(C)(OC(=O)c3cnc4ccccc4n3)C(=O)C2=CN1CC(C)C (stereo not drawn),10.8,·,·,·,-0.8
CCOC(=O)c1cc([N+](=O)[O-])c([N+](=O)[O-])cc1NC(C)=O,20.7,-5.0,2.0,-1.0,51.5*
CC(=O)NCCNc1nc2cc(-c3cccc(Cl)c3)sc2c(=O)n1C,-10.2,·,·,·,·
CC(C)(C)c1cc(C(=O)NNC(=O)Nc2cccc(Cl)c2)n(Cc2ccccc2)n1,-3.2,23.1,-16.2,-8.4,51.0*
Cc1ccc(S(=O)(=O)CC(=O)c2ccccc2)cc1,6.5,8.3,4.1,-8.7,8.7
COc1ccc(Oc2c(C)oc3c(CN4CCOCC4)c(O)ccc3c2=O)cc1,8.0,60.1*,7.9,0.9,12.5
CC(C)(O)CN(C(=O)c1ccc([N+](=O)[O-])cc1)C1CCCC1,6.6,·,·,·,4.4
COc1cc(C(=O)NCCCOC(C)C)ccc1OC1CCN(C(C)=O)CC1,-6.4,·,-10.8,0.1,5.0
COCCNC(=O)c1ccc(-n2c(SCc3ccncc3)nc3ccccc3c2=O)cc1,2.4,-21.8,+,71.3*,-3.3
O=C(NCC1CCCO1)c1cc2nc(-c3ccco3)cc(C(F)(F)Cl)n2n1 (stereo not drawn),8.3,34.4,83.0*,52.8*,2.5
Cc1ccc(S(=O)(=O)N2CCC(C(=O)NNC(=O)c3ccccc3)CC2)cc1,-6.9,10.8,55.8*,+,10.2
Cc1ccc(CO/N=C\Cc2snc(Sc3ncc(C(F)(F)F)cc3Cl)c2C#N)cc1,-44.0,95.4*,5.6,8.9,-15.3
O=C(Nc1ccccc1)C1Cc2c(-c3ccc(Cl)cc3)ccnc2O1 (stereo not drawn),0.6,·,·,·,·
Cc1ccc(NC(=O)CSc2nnc(Cn3cnc4ccccc43)o2)c(C)c1,6.4,36.9,-10.6,-4.4,58.9*
Fc1ccc(-c2csc3[n+]2CCS3)cc1,12.9,-8.1,6.8,13.9,4.0
Cc1ccc(-n2nnnc2-c2ccccc2)cc1,9.6,8.6,0.8,3.7,13.4
OC(c1cccc(Cl)c1)c1nc(/C=C/c2ccccc2)cs1 (stereo not drawn),-21.0,·,·,·,·
O=C(CN1C(=O)NC2(CCCCC2)C1=O)Oc1ccc2c(C(F)(F)F)cc(=O)oc2c1,44.5*,·,·,·,-2.1
Cc1nn(C(C)C(=O)NNC(=S)Nc2ccc(F)cc2)c(C)c1[N+](=O)[O-] (stereo not drawn),3.9,71.5*,6.8,9.6,-4.9
CN(C)S(=O)(=O)c1ccc(N2CCCC2)c(C(=O)NNC(=O)c2ccccc2)c1,-21.4,·,·,·,-3.0
CCN1C(=O)CC2CCCC1C2 (stereo not drawn),0.3,·,·,·,75.0*
SMILES,MLLE-PAM2 inh,PHOSPHO1 block,eIF4H FP inh,PABP polyA inh,CRFR2-BP antag
O=C(c1ccc2nc(-c3ccco3)c(-c3ccco3)nc2c1)N1CCN(c2ccccc2)CC1,21.6,0.1,93.7*,53.1*,-30.5
CC12CCCCN1CCCc1c2[nH]c2ccccc12 (stereo not drawn),40.5*,-39.0,?,?,-3.6
O=C(Cc1cnn(-c2ccccc2)c1)c1ccc(O)c(O)c1O,20.5,27.8,85.5*,53.5*,14.0
Cc1cc(Cl)ccc1N=c1ssnc1Cl,17.7,95.8*,-0.2,6.0,-8.1
CCOC(=O)CSC1=C(C#N)C(c2ccc(C)s2)CC(=O)N1 (stereo not drawn),-3.4,-7.4,0.6,0.9,14.1
CCOC(=O)C(=O)N/N=C/c1ccco1,-5.7,24.0,93.5*,64.7*,0.8
